According to PubChem BioAssay (NCI):
This is part of a sample that, as a whole, favours compounds with a hit. Of some 83,000 tested, about 20% had one in any assay.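 Testing used 96-well plates and a 48-hour single-concentration exposure. Example: -40 means 40% of the starting cells died.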 Calls of active or inactive are those of the source. Rule for the calls: active = growth percent below 10; inactive = the rest.

Tests used:
Assay in all cases: NCI-60 one-dose screen, 48 h (100 = growth as untreated, 0 = no growth, -100 = all killed)
Conditions in all cases: 10 µM unless noted
DU-145 prostate = test system: DU-145 prostate
K-562 leukemia = test system: K-562 leukemia
MALME-3M melanoma = test system: MALME-3M melanoma
MDA-MB-231 breast = test system: MDA-MB-231 breast
RXF 393 renal = test system: RXF 393 renal
SF-268 CNS = test system: SF-268 CNS
SF-295 CNS = test system: SF-295 CNS
SF-539 CNS = test system: SF-539 CNS
UACC-257 melanoma = test system: UACC-257 melanoma
M14 melanoma = test system: M14 melanoma
HCT-15 colon = test system: HCT-15 colon
HT29 colon = test system: HT29 colon
SNB-75 CNS = test system: SNB-75 CNS
SNB-19 CNS = test system: SNB-19 CNS
U251 CNS = test system: U251 CNS
PC-3 prostate = test system: PC-3 prostate
SK-MEL-5 melanoma = test system: SK-MEL-5 melanoma
UACC-62 melanoma = test system: UACC-62 melanoma
LOX IMVI melanoma = test system: LOX IMVI melanoma
SK-MEL-28 melanoma = test system: SK-MEL-28 melanoma

Measured: growth

CCOC(=O)CCC(=O)P(=O)(O)O
active: K-562 leukemia 8.96%
inactive: DU-145 prostate 114% | MALME-3M melanoma 103% | MDA-MB-231 breast 119% | RXF 393 renal 122% | SF-268 CNS 114% | SF-295 CNS 101% | SF-539 CNS 101% | UACC-257 melanoma 93% | M14 melanoma 92.4% | HCT-15 colon 108% | HT29 colon 95.9% | SNB-75 CNS 146% | SNB-19 CNS 92.6% | U251 CNS 102% | PC-3 prostate 62.8% | SK-MEL-5 melanoma 104% | UACC-62 melanoma 96.6% | LOX IMVI melanoma 104% | SK-MEL-28 melanoma 93.6%

C(=N\Nc1nnc2n1N=C(c1ccccc1)CS2)/c1ccc(OCc2ccccc2)cc1
inactive: DU-145 prostate 104% | K-562 leukemia 57.6% | MALME-3M melanoma 125% | MDA-MB-231 breast 108% | RXF 393 renal 80.1% | SF-268 CNS 115% | SF-295 CNS 101% | SF-539 CNS 102% | UACC-257 melanoma 103% | M14 melanoma 113% | HCT-15 colon 97.4% | HT29 colon 114% | SNB-75 CNS 108% | SNB-19 CNS 102% | U251 CNS 97.6% | PC-3 prostate 76.2% | SK-MEL-5 melanoma 82.9% | UACC-62 melanoma 89.8% | LOX IMVI melanoma 95.8% | SK-MEL-28 melanoma 104%

C#CCOc1cccc(Nc2c(Cl)c(CCl)nc3ccc(Oc4ccccc4)cc23)c1
active: HT29 colon 7.96% | LOX IMVI melanoma -34.1%
inactive: DU-145 prostate 43.8% | K-562 leukemia 15% | MALME-3M melanoma 68.4% | MDA-MB-231 breast 33.2% | RXF 393 renal 78.6% | SF-268 CNS 18.8% | SF-295 CNS 88.7% | SF-539 CNS 80.7% | UACC-257 melanoma 90% | M14 melanoma 47.7% | HCT-15 colon 12.3% | SNB-75 CNS 75.5% | SNB-19 CNS 62.5% | U251 CNS 24.9% | PC-3 prostate 78% | SK-MEL-5 melanoma 30.4% | UACC-62 melanoma 39.9% | SK-MEL-28 melanoma 65.4%

COc1ccc(NC(=O)c2ccc(NC3=C(c4ccc(Cl)cc4)C(=O)NC3=O)cc2)cc1
inactive: DU-145 prostate 91.4% | K-562 leukemia 79% | MALME-3M melanoma 86.9% | MDA-MB-231 breast 84.8% | RXF 393 renal 84.4% | SF-268 CNS 83.8% | SF-295 CNS 86.8% | SF-539 CNS 92.4% | UACC-257 melanoma 85.9% | M14 melanoma 102% | HCT-15 colon 75.1% | HT29 colon 66.7% | SNB-75 CNS 85.7% | SNB-19 CNS 91.8% | U251 CNS 82.3% | PC-3 prostate 64.3% | SK-MEL-5 melanoma 80.8% | UACC-62 melanoma 81.6% | LOX IMVI melanoma 87.7% | SK-MEL-28 melanoma 101%

CN1CCN(CC(=O)N(C)c2ccc(N=C(c3ccccc3)c3c(O)[nH]c4ccc([N+](=O)[O-])cc34)cc2)CC1
inactive: DU-145 prostate 51.3% | MALME-3M melanoma 84% | MDA-MB-231 breast 63.5% | RXF 393 renal 28.2% | SF-268 CNS 74.3% | SF-295 CNS 53.9% | SF-539 CNS 36.1% | UACC-257 melanoma 103% | M14 melanoma 36.3% | HCT-15 colon 56.8% | HT29 colon 22.7% | SNB-75 CNS 74.3% | SNB-19 CNS 89.2% | U251 CNS 73.1% | PC-3 prostate 47.6% | SK-MEL-5 melanoma 53% | UACC-62 melanoma 102% | LOX IMVI melanoma 36.3% | SK-MEL-28 melanoma 75.4%
active: K-562 leukemia 5.2%

C=CC(=O)Nc1ccc2ncnc(Nc3cccc(NS(=O)(=O)CCC)c3Cl)c2c1
active: MALME-3M melanoma 7.81% | UACC-257 melanoma 5.07% | HT29 colon 7.98% | SNB-75 CNS 8.28% | UACC-62 melanoma 6.45%
inactive: DU-145 prostate 37.8% | K-562 leukemia 67.2% | MDA-MB-231 breast 24.3% | RXF 393 renal 15.1% | SF-268 CNS 48% | SF-295 CNS 72.9% | SF-539 CNS 44.4% | M14 melanoma 19.6% | HCT-15 colon 67.9% | SNB-19 CNS 49% | U251 CNS 52.5% | PC-3 prostate 68% | SK-MEL-5 melanoma 52.4% | LOX IMVI melanoma 40.7% | SK-MEL-28 melanoma 15%

COc1cc2ncnc(Nc3ccc(S(=O)(=O)Nc4cc(C)on4)cc3)c2cc1OCCCN1CCOCC1
inactive: DU-145 prostate 108% | K-562 leukemia 102% | MALME-3M melanoma 95.3% | MDA-MB-231 breast 105% | RXF 393 renal 102% | SF-268 CNS 98.1% | SF-295 CNS 97.7% | SF-539 CNS 99.4% | UACC-257 melanoma 99.8% | M14 melanoma 105% | HCT-15 colon 105% | HT29 colon 101% | SNB-75 CNS 90.8% | SNB-19 CNS 101% | U251 CNS 95.2% | PC-3 prostate 103% | SK-MEL-5 melanoma 97.1% | UACC-62 melanoma 104% | LOX IMVI melanoma 96.4% | SK-MEL-28 melanoma 115%

CNC(=O)c1cc(Oc2ccc3nc(NC(=O)c4cc(C(F)(F)F)cc(C(F)(F)F)c4)sc3c2)ccn1
inactive: DU-145 prostate 27.5% | K-562 leukemia 13.3% | SF-268 CNS 23.6% | SF-539 CNS 19.1% | M14 melanoma 22% | HCT-15 colon 32.1% | HT29 colon 31.5% | SNB-75 CNS 28.5% | SNB-19 CNS 15.5% | U251 CNS 14.2% | LOX IMVI melanoma 27.4% | SK-MEL-28 melanoma 26.4%
active: MALME-3M melanoma 2.93% | MDA-MB-231 breast 8.74% | RXF 393 renal -3.77% | SF-295 CNS 3.03% | UACC-257 melanoma 0.459% | PC-3 prostate 8.79% | SK-MEL-5 melanoma -39.9% | UACC-62 melanoma 2.25%

Nc1ccc(Cl)c2c(=O)c3ccccc3[nH]c12
inactive: DU-145 prostate 94.1% | K-562 leukemia 83.5% | MALME-3M melanoma 109% | MDA-MB-231 breast 91.5% | RXF 393 renal 80.4% | SF-268 CNS 92.9% | SF-295 CNS 76.4% | SF-539 CNS 83.5% | UACC-257 melanoma 74.7% | M14 melanoma 91.1% | HCT-15 colon 83.1% | HT29 colon 100% | SNB-75 CNS 84.2% | SNB-19 CNS 88.5% | U251 CNS 92.2% | PC-3 prostate 76.6% | SK-MEL-5 melanoma 53.1% | UACC-62 melanoma 93.6% | LOX IMVI melanoma 71.4% | SK-MEL-28 melanoma 113%

CCN=c1sc2c(n1NC(=O)c1cc3ccc1CCc1ccc(cc1)CC3)C(=O)c1ccccc1C2=O
active: DU-145 prostate -91.4% | K-562 leukemia -28.5% | MALME-3M melanoma -87.4% | MDA-MB-231 breast -7.49% | RXF 393 renal -87.2% | SF-268 CNS -10.6% | SF-539 CNS -94.4% | UACC-257 melanoma -90.5% | M14 melanoma -93.5% | HCT-15 colon -68.1% | SNB-75 CNS -98.2% | SNB-19 CNS -74.3% | U251 CNS -81.5% | PC-3 prostate -2.79% | SK-MEL-5 melanoma -96.9% | UACC-62 melanoma -54% | LOX IMVI melanoma -83.9% | SK-MEL-28 melanoma -81.2%
inactive: SF-295 CNS 31% | HT29 colon 49%

O=c1ccc2c(ccc3ncccc32)o1
inactive: DU-145 prostate 117% | K-562 leukemia 113% | MALME-3M melanoma 121% | MDA-MB-231 breast 120% | RXF 393 renal 95% | SF-268 CNS 113% | SF-295 CNS 90.4% | SF-539 CNS 106% | UACC-257 melanoma 110% | M14 melanoma 128% | HCT-15 colon 108% | HT29 colon 99.9% | SNB-75 CNS 105% | SNB-19 CNS 118% | U251 CNS 109% | PC-3 prostate 94.3% | SK-MEL-5 melanoma 95% | UACC-62 melanoma 112% | LOX IMVI melanoma 102% | SK-MEL-28 melanoma 113%

C#Cc1ccc(NC(=O)Cc2ccc(/C=C/C(=O)c3nccn3C)cc2)cc1
active: HT29 colon 6.76%
inactive: DU-145 prostate 12.6% | K-562 leukemia 18.2% | MALME-3M melanoma 95.7% | MDA-MB-231 breast 54.4% | RXF 393 renal 21.8% | SF-268 CNS 38% | SF-295 CNS 77% | SF-539 CNS 26.3% | UACC-257 melanoma 103% | M14 melanoma 98.6% | HCT-15 colon 23% | SNB-75 CNS 12.7% | SNB-19 CNS 39.3% | U251 CNS 15.1% | PC-3 prostate 39.6% | SK-MEL-5 melanoma 87.3% | UACC-62 melanoma 72.9% | LOX IMVI melanoma 24.1% | SK-MEL-28 melanoma 107%

CC/C(=C(/c1ccc(Cl)cc1)c1ccc(OCCCN(C)C)cc1)c1ccc(OC)cc1
inactive: DU-145 prostate 85.7% | MALME-3M melanoma 74.1% | MDA-MB-231 breast 76.3% | RXF 393 renal 53.1% | SF-268 CNS 84.2% | SF-295 CNS 88.5% | SF-539 CNS 82.8% | UACC-257 melanoma 84.7% | M14 melanoma 32.8% | HCT-15 colon 12.8% | SNB-75 CNS 81% | SNB-19 CNS 82.8% | PC-3 prostate 49.3% | SK-MEL-5 melanoma 63.4% | UACC-62 melanoma 104% | LOX IMVI melanoma 16.6% | SK-MEL-28 melanoma 76.6%
active: K-562 leukemia -27.4% | HT29 colon 1.68% | U251 CNS 6.12%

Cc1ccc(OCCOCCOCCOCCOc2ccc(C)n(O)c2=S)c(=S)n1O
inactive: DU-145 prostate 17.5% | K-562 leukemia 16.2% | MALME-3M melanoma 15.6% | MDA-MB-231 breast 34.9% | RXF 393 renal 38.6% | SF-268 CNS 11.4% | SF-295 CNS 18.2% | HCT-15 colon 28.5% | HT29 colon 23.9% | SNB-75 CNS 33.1% | SNB-19 CNS 15.3% | PC-3 prostate 32.7% | SK-MEL-28 melanoma 31%
active: SF-539 CNS 5.23% | UACC-257 melanoma -9.07% | M14 melanoma -16.1% | U251 CNS 9.43% | SK-MEL-5 melanoma -15.8% | UACC-62 melanoma -0.19% | LOX IMVI melanoma 4.26%
